# Calls of active or inactive are those of the source.
# Assay: JC-1 mitochondrial signal, unstimulated adipocytes – cell-based, JC-1 fluorescence, 3T3-L1 adipocytes, 24 h, 100 nL compound, profiling panel (AID 1168)
# Settings: JC-1 mitochondrial fluorescence, higher = more signal, called active from +8 up or from −8 down
# Also: test concentration not given here.
row,Compound,z-score
1,O=C1[C@@]23C=C(Br)[C@H](C[C@@H]2CCOC3)[C@@]12CO2,-0.0633 (inactive)
2,COC(=O)[C@@]1(Cc2ccc(OC)cc2)[C@H]2c3cc(C(=O)N(C)C)n(C)c3C[C@H]2CN1C(=O)c1ccccc1,-0.536 (inactive)
3,COCCOC(=O)N1C(=O)[C@@]2(c3cc(C#CCNC(N)=O)ccc31)[C@H](C(=O)N1CCN(c3ncccn3)CC1)[C@H]1C(=O)O[C@H](c3ccccc3)[C@H](c3ccccc3)N1[C@@H]2c1ccc(OCCO)cc1,1.6 (inactive)
4,COCCCNC(=O)[C@@H]1c2ccccc2C(=O)N(Cc2ccccc2Cl)[C@H]1c1ccc(CO)cc1,0.385 (inactive)
5,C=CC[C@]1(C(=O)NCCCOC)N=C(c2ccc(OCCCO)cc2)O[C@H]1c1ccccc1CN=[N+]=[N-],-0.299 (inactive)

# Assay: JC-1 mitochondrial signal, unstimulated myeloma cells – cell-based, JC-1 fluorescence, RPMI8226, 24 h, 100 nL compound, profiling panel (AID 1169)
# Settings: JC-1 mitochondrial potential fluorescence, higher = more signal
row,Compound,z-score
1,COc1ccc(C#Cc2ccc3c(c2)[C@]2(C(=O)N3)[C@H](c3ccccc3OCCO)N3[C@H](c4ccccc4)[C@H](c4ccccc4)OC(=O)[C@H]3[C@@H]2C(=O)Nc2nc3ccccc3s2)cc1,-0.631
2,COCCCNC(=O)[C@@]1(C)c2ccccc2C(=O)N(C(C)C)[C@H]1c1ccc(CO)cc1,0.887
3,COc1cc2c(cc1OC)CN(C(=O)[C@@H]1[C@H]3C(=O)O[C@H](c4ccccc4)[C@H](c4ccccc4)N3[C@H](c3ccc(O)cc3)[C@@]13C(=O)Nc1ccccc13)CC2,-1.08
4,COc1cccc(-c2cccc(=O)o2)c1,0.812
5,COCCOC(=O)N1C(=O)[C@@]2(c3ccccc31)[C@H](c1ccc(O)cc1)N1[C@H](c3ccccc3)[C@H](c3ccccc3)OC(=O)[C@H]1[C@@H]2C(=O)Nc1nc2ccccc2s1,-0.883
6,O=C1O[C@@H](c2ccccc2)[C@@H](c2ccccc2)N2[C@@H](c3ccccc3OCCO)[C@]3(C(=O)Nc4ccccc43)[C@@H](C(=O)Nc3nc4ccccc4s3)[C@H]12,-1.3
7,CCCC[C@H]1OB(O)C[C@H]2C1=C(COC)Cn1c(=O)n(-c3ccccc3)c(=O)n12,0.454
8,C=C(COC)C(=O)CC[C@@H](OC(C)=O)c1ccc(CO)o1,-0.548
9,O=C1C[C@@](C(=O)NCC(F)(F)F)(c2ccc([N+](=O)[O-])cc2)[C@@H](c2ccc(CO)cc2I)N1C1CCCCC1,-0.521
10,COCCOC(=O)N1C(=O)[C@@]2(c3cc(C#CCC(C(=O)OC)C(=O)OC)ccc31)[C@H](C(=O)Nc1nc3ccccc3s1)[C@H]1C(=O)O[C@H](c3ccccc3)[C@H](c3ccccc3)N1[C@@H]2c1ccccc1OCCO,-0.859
11,CN1C(=O)C2C=CC(C(O)C3CC=CCC3)N(N(c3ccccc3)c3ccccc3)C2C1=O (stereo not drawn),-0.23
12,N#Cc1ccc(NN2C(C(O)C(c3ccccc3)c3ccccc3)C=CC3C(=O)N(c4ccccc4)C(=O)C32)cc1 (stereo not drawn),-0.812
13,O=C1N[C@@H](Cc2ccccc2)C(=O)N2[C@@H]1C[C@@H](C(=O)O)[C@H]2c1cccc(OCCO)c1,0.448
14,COC(=O)[C@@]1(Cc2ccc(F)cc2)[C@H]2c3cc(C(=O)N(C)C)n(Cc4cc(F)c(F)c(F)c4)c3C[C@H]2CN1C(=O)c1ccccc1,-0.803
15,COc1ccc([Si](C)(C)[C@H]2[C@H](CC(=O)N3Cc4ccccc4C[C@H]3CO)O[C@@]3(C(=O)N(Cc4cccc(N5CCC5=O)c4)c4ccccc43)[C@@H]2C)cc1,-1.02
16,CC1CC/C=C\[C@H]2OC34C=CCN(C(C)(C)C)C(=O)[C@H]3N(CCO)C(=O)[C@@H]4C2C(=O)O1 (stereo partly drawn),-0.0147
17,CC(C)=CCN[C@H](CO)c1ccccc1,-0.0908
18,CC(C)C[C@@H]1NC(=O)[C@@H]2C[C@H](C(=O)NCc3ccc(F)cc3)[C@H](c3cccc(OCCO)c3)N2C1=O,-0.0212
19,COC(=O)[C@@]1(Cc2ccc(F)cc2)[C@H]2c3cc(C(=O)N4CCCC4)n(Cc4ccc(S(C)(=O)=O)cc4)c3C[C@H]2CN1C(=O)c1ccccc1,0.611
20,Cc1ccc(S[C@]2(C(=O)NCCCN(C)C)CC(=O)N(Cc3cc(C(F)(F)F)cc(C(F)(F)F)c3)[C@@H]2c2ccc(CO)cc2I)cc1,-0.442
21,O=C1C[C@@](C(=O)NCCN2CCOCC2)(c2ccc([N+](=O)[O-])cc2)[C@@H](c2ccc(CO)cc2I)N1CC12CC3CC(CC(C3)C1)C2,-0.93
22,CCCC=C(CCC)[C@@H](NC(=O)c1cccs1)c1ccc(C(F)(F)F)cc1,-0.393
23,CCOC(=O)C[C@H]1[C@H](OC(=O)c2ccc(C(=O)c3ccccc3)cc2)[C@@H](NC(=O)c2ccccc2)c2cc(OCCCO)ccc2N1C(=O)c1ccc2ccccc2n1,-0.517
